Screening results deposited in PubChem BioAssay by National Center for Advancing Translational Sciences (NCATS).
HT1080-NT tox: qHTS for induction of synthetic lethality in tumor cells producing 2HG: qHTS for the HT-1080-NT fibrosarcoma cell line; HT-1080-NT fibrosarcoma viability, CellTiter-Glo ATP luminescence, 48 h; Potency, µM (top dose mostly 46.1 µM), for the others: at the top dose activity, negative = less viability, actives largely listed as cytotoxic; 360,000 tested, 1.6% active;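 also: NT is the 2HG producing partner of a matched IDH1 knockdown line; potency is read from the fitted curve at half-maximal effect; 0% = DMSO-treated cells and -100% = media-only wells without cells; nearly all actives have a fitted effect of over 55% in size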
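Toxicity toward the 2HG-producing NT line was scored as %Activity, normalised to DMSO and no-cell wells, from CellTiter-Glo luminescence after 48 hours' treatment.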
TDP1 cell CPT: qHTS for Inhibitors of human tyrosyl-DNA phosphodiesterase 1 (TDP1): qHTS in cells in presence of CPT | chicken DT40 Tdp1-/-;hTDP1 cells + 20 nM CPT, ATP luminescence, 48 h | Potency, µM (top dose mostly 46.2 µM), for the others: top-dose activity change, negative = growth inhibition, most hits filed as inhibitors | 420,000 tested, 12% active; also: potency is read from the fitted curve at half-maximal effect; nearly all actives have a fitted effect of over 55% in size
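Cell growth measured by CellTiter-Glo luminescence after a minimum 48 h, 37 C compound exposure with 20 nM CPT in Tdp1-knockout DT40 cells stably expressing hTDP1, seeded 400/well; qHTS titration format.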
IL-1B inflam inh: qHTS for Inhibitors of Inflammasome Signaling: IL-1-beta AlphaLISA Primary Screen | THP-1 LPS/ATP IL-1B secretion, AlphaLISA, 16 h; active compounds read low | activity change, % at 57.5 µM | 360,000 tested, 4.7% active; in the data active = activity change below about -50%; inconclusive = mostly about -30% to -49%
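Secreted IL-1B measured by AlphaLISA bead assay after 16 h compound exposure of THP-1 cells; compounds (final up to 57.5 uM) added 1 h before LPS (250 ng/mL) and ATP (1.25 mM) stimulation; lower signal means less secretion.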
HT1080 IDH1KD tx: qHTS for induction of synthetic lethality in tumor cells producing 2HG: qHTS for the HT-1080-IDH1KD cell line. HT-1080 IDH1 knockdown viability, ATP luminescence, 48 h. Potency, µM (titrated, usually from 46.1 µM), for inactives: at the top dose activity, negative = toxicity, actives largely listed as cytotoxic. 360,000 tested, 2% active. AID 686971, 2013;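 also: potency is read from the fitted curve at half-maximal effect; 0% = DMSO wells and -100% = cell-free medium wells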
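HT-1080-IDH1KD cells (IDH1 knocked down), 750/well in RPMI with 5% FBS, treated with compound 48 h at 37 degrees C. Viability by CellTiter-Glo luminescence, normalised to DMSO and no-cell wells; concentration-response curves classed.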
DT40 TDP1 no CPT: qHTS for Inhibitors of human tyrosyl-DNA phosphodiesterase 1 (TDP1): qHTS in cells in absence of CPT; DT40 Tdp1-/- hTDP1 cells, no CPT, ATP luminescence, 48 h; Potency, µM (top dose mostly 46.2 µM), without a hit: at the top dose activity change, negative = growth inhibition, most hits filed as inhibitors; 420,000 tested, 15% active; also: potency is read from the fitted curve at half-maximal effect; nearly all actives have a fitted effect of over 55% in size
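Growth kinetics read by CellTiter-Glo luminescence after ≥48 hr at 37 °C. Cells: DT40 Tdp1-/- stably carrying human TDP1, 400 per well, compound exposure in the absence of CPT (DMSO vehicle).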
Numbers without * were called inactive; u = inconclusive; x = no result shown; ! = not active in a repeat; [ ] = dose if it differs, or a comment. This is a sample that favours compounds with a hit; in the whole collection about 19% have one here. Unless noted, calls follow the shape of the dose curve; as a rule, active = well fitted curve in the direction sought with a large enough effect; inconclusive = small, poorly fitted or top-dose-only effect, or another doubt; inactive = no such curve, though single readings can be large; an effect the other way counts as inactive or inconclusive. Unless noted, % is scaled to controls: 0 for no effect and ±100 for the full control effect.

SMILES	HT1080-NT tox	TDP1 cell CPT	IL-1B inflam inh	HT1080 IDH1KD tx	DT40 TDP1 no CPT
CCC1CN2CCc3cc(OC)c(OC)cc3C2CC1CC1NCCc2c1[nH]c1ccc(O)cc21 (stereo not drawn)	0.41µM*	0.15µM*	-101*	0.18µM*	0.082µM*
O=C(O)c1[nH]c(=O)[nH]c(=O)c1F	-12%	12µM*	33	u	12µM*
C/C(=C\c1ccc(N(C)C)cc1)[N+](=O)[O-]	11µM*	4.1µM*	-107*	6.3µM*	4.1µM*
CCN(CC)CCO[C@H]1CC[C@@]2(C)C(=CC[C@@H]3[C@@H]2CC[C@]2(C)C(=O)CC[C@@H]32)C1	x	24µM*	x	x	2.7µM*
CNC(=O)O/N=C/C(C)(C)S(C)=O (stereo not drawn)	x	8%	x	x	10%
CCOCCCNC(=O)c1c[nH]c2ccc(S(=O)(=O)N(C)c3ccc(Cl)cc3F)cc2c1=O	x	23µM*	x	x	16µM*
CC1CCN(C(CC(=O)c2ccccc2)C(=O)c2ccccc2)CC1 (stereo not drawn)	-12%	2.6µM*	-67*	u	2.1µM*
CCCCn1c(=O)c(C(=O)Nc2ccccc2S(N)(=O)=O)c(O)c2ccccc21	u	u	-11	u	u
CC(C)(C)NC(=O)CN1CCCN(C(=O)COc2ccc(Cl)c3ccccc23)CC1	0%	u	0	4%	u
CC[C@@H]1CN2CCc3cc(OC)c(OC)cc3[C@@H]2C[C@@H]1C[C@H]1NCCc2cc(OC)c(OC)cc21	x	-74%	x	x	0.034µM*
CC(C)c1ccc(C(c2c(O)c3ccccc3oc2=O)c2c(O)c3ccccc3oc2=O)cc1	0%	-25%	20	-6%	u
C[C@H](CO)N1C[C@H](C)[C@@H](CN(C)C(=O)Oc2cccc3ccccc23)OCc2cn(nn2)CCCC1=O	-4%	u	26	-2%	-26%
CN(C)c1ccc(C=C2C(=O)NC(=S)NC2=O)cc1	-24%	8.2µM*	-102*	u	16µM*
CSCCC(c1nnnn1Cc1ccccc1)N1CCC2(CC1)C(=O)NCN2c1ccccc1 (stereo not drawn)	u	15µM*	0	-18%	21µM*
COC(C(=O)C(O)C(C)O)C1Cc2cc3cc(OC4CC(OC5CC(O)C(O)C(C)O5)C(O)C(C)O4)c(C)c(O)c3c(O)c2C(=O)C1OC1CC(OC2CC(OC3CC(C)(O)C(O)C(C)O3)C(O)C(C)O2)C(O)C(C)O1 (stereo not drawn)	x	0.16µM*	x	x	0.028µM*
Cc1ccc2c(C)cccc2c1	-3%	-7%	11	19%	-4%
COc1ccc(/C=C2\C(=O)NC(=S)N(C)C2=O)cc1C	-4%	2%	-1	-6%	-2%
COCCO[C@H]1CC[C@@]2(C)C(=CCC3C2CC[C@@]2(C)C3CC[C@]2(C)O)C1 (stereo partly drawn)	-7%	u	-72*	-4%	12µM*
O=C1C(c2ccccc2)=C(N2CC2)c2ccccc21	5%	u	-11	-4%	u
Nc1c(Cl)c(Cl)c(Cl)c(Cl)c1Cl	x	-1%[92.5 µM]	x	x	-5%[92.5 µM]
CN(C)c1ccccc1	11%	2%	5	-5%	16%
C=C1CCN([C@@H](CC(C)C)C(=O)Nc2ccc(OC)cc2)S(=O)(=O)c2ccccc21	-2%	u	3	2%	23µM*
Cc1ccc(S(=O)(=O)N(C)C[C@H]2Oc3ncc(Br)cc3C(=O)N([C@H](C)CO)C[C@@H]2C)cc1	-5%	-30%	-5	-1%	23µM*
CN1CCN(c2ccc([N+](=O)[O-])c(N/N=C3\CN4CCC3CC4)c2)CC1	-10%	2%	u	-13%	-3%
CSc1ccc(CN2CCN(C(=O)COc3cccc(C)c3)CC2)cc1	-6%	16µM*	u	-20%	21µM*
C[C@@H]1CN([C@H](C)CO)C(=O)CCCn2cc(nn2)CO[C@H]1CN(C)C(=O)Oc1cccc2ccccc12	6%	11%	11	12%	-27%
CO[C@H](C(=O)[C@@H](O)[C@@H](C)O)C1Cc2cc3cc(O[C@H]4C[C@@H](O[C@H]5C[C@@H](O)[C@H](O)[C@@H](C)O5)[C@@H](O)[C@@H](C)O4)c(C)c(O)c3c(O)c2C(=O)[C@H]1O[C@H]1C[C@@H](O[C@H]2C[C@@H](O[C@H]3C[C@](C)(O)[C@H](O)[C@@H](C)O3)[C@H](O)[C@@H](C)O2)[C@H](O)[C@@H](C)O1 (stereo partly drawn)	x	0.075µM*	x	x	0.084µM*
